Shown are actives, neighbours in structure and some others; about 32% of the full set was active somewhere.
CYP2C9 act: CYP2C9 (human) activation; P11712; recombinant CYP2C9, luciferin-H conversion, luminescence; stronger effect = higher value; factor 1 = untreated enzyme, 0 = blocked; activation factor at 5 µM; actives 1.4% (n = 96,000); AID 1024;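 active means activation factor of 2 or more for CYP2C9 at a 5 µM dose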;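 further: 0 = sulfaphenazole-blocked wells and 1 = vehicle-only wells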
PostGolgi yeast: growth inhibition of a yeast mutant, post-Golgi transport screen | post-Golgi transport phenotypic cell assay | inhibition, % at 10 µM | actives 0.9% (n = 98,000);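 further: yeast cells grown in 1536-well plates; yeast grown about 18 h at 30C before absorbance read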
PostGolgi ctrl: yeast control strain growth, post-Golgi counter-screen | efflux-deficient yeast background strain, growth absorbance A615, 16 h | inhibition, % at 10 µM | actives 5% (n = 98,000) | AID 738
CYP2C19 inh: human CYP2C19 inhibition; inhibition, % at 5 µM; actives 21% (n = 96,000); CYP2C19 Supersomes, luciferin-H EGE luminescence, 30 min; AID 778;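 active means CYP2C19 inhibition above a set limit at 5 µM in the primary screen, cut at about 50% in these data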;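 further: plate controls were negative control wells for no effect and 2.5 mM tranylcypromine positive control for full effect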
Target sequence (P33261 whole entry, looked up): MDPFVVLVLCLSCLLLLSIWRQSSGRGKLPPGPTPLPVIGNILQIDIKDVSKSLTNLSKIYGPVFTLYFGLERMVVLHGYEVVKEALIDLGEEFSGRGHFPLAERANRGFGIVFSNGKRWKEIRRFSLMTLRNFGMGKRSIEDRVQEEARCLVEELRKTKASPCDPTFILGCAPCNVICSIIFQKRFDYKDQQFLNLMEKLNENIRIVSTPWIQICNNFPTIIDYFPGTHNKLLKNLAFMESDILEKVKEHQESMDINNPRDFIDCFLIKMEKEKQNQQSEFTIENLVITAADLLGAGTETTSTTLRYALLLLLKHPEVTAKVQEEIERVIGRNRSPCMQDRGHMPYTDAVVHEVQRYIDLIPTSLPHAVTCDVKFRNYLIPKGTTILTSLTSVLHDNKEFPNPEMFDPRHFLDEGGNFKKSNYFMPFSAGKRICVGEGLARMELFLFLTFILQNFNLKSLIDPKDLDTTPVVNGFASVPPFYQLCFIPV
CYP2C9 inh: inhibitors of human CYP2C9; P11712; CYP2C9 Supersomes, luciferin-H conversion, luminescence; inhibition, % at 5 µM; actives 20% (n = 96,000);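 active means blocking of liver enzyme CYP2C9 beyond about 50% at 5 µM, limit read from the data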
CYP2C19 act: increases human CYP2C19 enzyme activity | recombinant CYP2C19, luciferin-H EGE luminescence; stronger effect = higher value; 0 = fully inhibited enzyme, 1 = untreated enzyme | 96,000 tested, under 10 active | AID 1025 | P33261 | activation factor at 5 µM;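 active means activation factor of at least 2 at 5 µM in the primary screen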;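 further: 0 = wells with 2.5 mM tranylcypromine and 1 = vehicle-only wells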
Starred values were filed as active, the others as inactive. Unless noted, no stated cut-off is given here; in the data, active means inhibition above about 30%; inactive means the rest.

Results for Cc1cccc(-n2c(N)cc(=O)[nH]c2=S)c1C ?
CYP2C9 act: 1.2; PostGolgi yeast: 7; PostGolgi ctrl: 20; CYP2C19 inh: -9; CYP2C9 inh: -18; CYP2C19 act: 1.1

Results for C=CCn1c(-c2ccoc2)n[nH]c1=S ?
CYP2C9 act: 1.1; PostGolgi yeast: 0; PostGolgi ctrl: 1; CYP2C19 inh: 5; CYP2C9 inh: -10; CYP2C19 act: 1

Results for O=C1CC(Nc2ccccc2)C(=O)N1Cc1ccccc1 (stereo not given) ?
CYP2C9 act: 0.8; PostGolgi yeast: -5; PostGolgi ctrl: 27; CYP2C19 inh: 91*; CYP2C9 inh: 24; CYP2C19 act: 0.1

How did COc1ccc(C(=O)Nc2nnc(-c3ccco3)s2)cc1 do in these assays?
CYP2C9 act: 0.8; PostGolgi yeast: 10; PostGolgi ctrl: 19; CYP2C19 inh: 54*; CYP2C9 inh: 17; CYP2C19 act: 0.5

How did COc1ccc2c(c1)c(=O)oc1c(C)c(OCC(=O)N3CCc4ccccc4C3)ccc12 do in these assays?
CYP2C9 act: 0.4; PostGolgi yeast: 3; PostGolgi ctrl: 3; CYP2C19 inh: 37; CYP2C9 inh: 62*; CYP2C19 act: 0.6

How did CCOC(=O)C(C(=O)NCc1ccc(C)cc1)c1ncc(C(F)(F)F)cc1Cl (stereo not given) do in these assays?
CYP2C9 act: 0.9; PostGolgi yeast: -1; PostGolgi ctrl: 2; CYP2C19 inh: 37; CYP2C9 inh: 6; CYP2C19 act: 0.6

How did COC(=O)c1ccc(S(=O)(=O)N2CCCCCC2)cc1 do in these assays?
CYP2C9 act: 0.7; PostGolgi yeast: 1; PostGolgi ctrl: 7; CYP2C19 inh: 44; CYP2C9 inh: 26; CYP2C19 act: 0.6

Results for CCOC(=O)c1sc2nc(CC(=O)OC)nc(N3CCN(c4ccc(OC)cc4)CC3)c2c1C ?
CYP2C9 act: 0; PostGolgi yeast: -2; PostGolgi ctrl: 25; CYP2C19 inh: 89*; CYP2C9 inh: 96*; CYP2C19 act: 0.1

Results for COc1ccc(/C=N\NC(=O)/C(=C\Nc2nccc(C)n2)NC(=O)c2ccccc2)cc1 ?
CYP2C9 act: 0.2; PostGolgi yeast: 7; PostGolgi ctrl: 2; CYP2C19 inh: 32; CYP2C9 inh: 76*; CYP2C19 act: 0.7

Results for CC1=CC(C)(C)N(S(=O)(=O)c2ccc(C)cc2)c2ccccc21 ?
CYP2C9 act: 0.4; PostGolgi yeast: -7; PostGolgi ctrl: 32*; CYP2C19 inh: 44; CYP2C9 inh: 62*; CYP2C19 act: 0.6

How did CCOc1ccc(NC(=O)CSc2nnc(-c3ccco3)n2C)cc1 do in these assays?
CYP2C9 act: 0.9; PostGolgi yeast: -2; PostGolgi ctrl: 4; CYP2C19 inh: 3; CYP2C9 inh: 12; CYP2C19 act: 1

How did CCOc1ccc(N2C(=O)C(c3ccccc3)=C(c3nc4ccccc4s3)C2NC(C)=O)cc1 (stereo not given) do in these assays?
CYP2C9 act: 0.7; PostGolgi yeast: -6; PostGolgi ctrl: -6; CYP2C19 inh: -4; CYP2C9 inh: 26; CYP2C19 act: 1

Results for CCOC(=O)c1sc(NC(=O)c2cccnc2)c(C#N)c1C ?
CYP2C9 act: 0.1; PostGolgi yeast: -6; PostGolgi ctrl: -2; CYP2C19 inh: -4; CYP2C9 inh: 94*; CYP2C19 act: 1

Results for Cc1cc(C)c2c(CC(=O)Nc3ccc(Cl)cn3)coc2c1 ?
CYP2C9 act: 1.1; PostGolgi yeast: -4; PostGolgi ctrl: 5; CYP2C19 inh: 13; CYP2C9 inh: -12; CYP2C19 act: 0.9

How did Cc1cccc(Cn2c(N3CCc4ccccc4C3)nc3c2c(=O)[nH]c(=O)n3C)c1 do in these assays?
CYP2C9 act: 0.7; PostGolgi yeast: 2; PostGolgi ctrl: 10; CYP2C19 inh: 14; CYP2C9 inh: 32; CYP2C19 act: 0.9

How did CCCn1c(NC(=O)c2ccc(Cl)c(S(=O)(=O)N3CCCC3)c2)nc2ccccc21 do in these assays?
CYP2C9 act: 0.2; PostGolgi yeast: 0; PostGolgi ctrl: 20; CYP2C19 inh: 83*; CYP2C9 inh: 84*; CYP2C19 act: 0.2

Results for O=C(c1ccc(F)cc1)N1C2CCC1CC(O)(c1ccc(F)cc1)C2 (stereo not given) ?
CYP2C9 act: 1; PostGolgi yeast: 3; PostGolgi ctrl: -4; CYP2C19 inh: 13; CYP2C9 inh: -4; CYP2C19 act: 0.9

What do the screens show for `CCOc1cc(C(=O)CSc2nnc(CNc3ccc(Cl)cc3)o2)ccc1NC(=O)CC`?
CYP2C9 act: 0.7; PostGolgi yeast: -7; PostGolgi ctrl: -4; CYP2C19 inh: 42; CYP2C9 inh: 31; CYP2C19 act: 0.6
